In PubChem BioAssay AID759 (NMMLSC, 2007):
The whole screen tested about 190,000 compounds, of which about 270 (0.14%) were called active. Inconclusive results (about 2%) are left out.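 How the source made its calls: active means GTP binding activity at least 20% away from the 100% baseline, either lowered as inhibitor or raised as activator; inconclusive means flagged as likely green fluorescent, judged across all proteins in the well; inactive means the rest.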 This excerpt belongs to a sample that is enriched for actives.

target: GTPase HRas (Homo sapiens) (UniProt P01112); experiment: HRas wt fluorescent GTP binding changes, either direction – biochemical, wildtype, bead-based flow cytometry, multiplex, primary screen (AID 759); details: GST-Ras wt beads, Bodipy-FL-GTP binding, at 10 µM, actives lie on both sides;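 further: 0% = unlabeled GTP competition control and 100% = no-compound control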
Sequence (P01112 whole entry, looked up): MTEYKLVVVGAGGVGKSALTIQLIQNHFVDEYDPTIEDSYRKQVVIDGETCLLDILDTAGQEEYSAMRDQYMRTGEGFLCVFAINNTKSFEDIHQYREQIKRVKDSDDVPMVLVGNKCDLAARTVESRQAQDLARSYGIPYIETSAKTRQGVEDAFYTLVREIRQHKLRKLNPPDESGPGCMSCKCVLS

Row | SMILES | GTP binding activity
1 | CCC(CC)NC(=O)CSc1nnc(-c2c[nH]c3ccccc23)o1 | 92% (inactive)
2 | CC(=O)c1sc(NC(=O)C2=NN(c3ccccc3)C(=O)CC2)nc1C | 98% (inactive)
3 | Cc1cccc(NC(=O)CSc2nc3[nH]ncc3c(=O)[nH]2)c1 | 97% (inactive)
4 | COc1cccc(C(=O)Nc2cccnc2)c1OC | 98% (inactive)
5 | O=C(CCN1C(=O)c2ccncc2C1=O)Nc1cc(F)ccc1F | 92% (inactive)
6 | Cc1cc(C)nc(NNC2=CC(=O)CC(C)(C)C2)n1 | 99% (inactive)
7 | CCOC(=O)c1ccc(Nc2cc(C)nc3nc(C)nn23)cc1 | 98% (inactive)
8 | CCCSc1nc2[nH]ncc2c(=O)[nH]1 | 101% (inactive)
9 | CCOc1ccccc1/C=N/NC(=O)CNC(=O)COc1ccccc1 | 97% (inactive)
10 | O=C(NCc1ccc(F)cc1)C(c1ccccc1)N(C(=O)c1csnn1)C1CC1 (centres undefined) | 95% (inactive)
11 | CSc1nsc(SC)c1NC(=O)OC1CCCCC1 | 39% (active)
12 | COc1c(F)c(F)c(C(=O)O)c(Nc2ccccc2C)c1F | 98% (inactive)
13 | COc1ccc(S(=O)(=O)N2CCOCC2)cc1C(=O)Nc1nc2ccccc2s1 | 75% (active)
14 | Cc1cccc(C)c1N1CCN(S(=O)(=O)N2CCCCC2)CC1 | 96% (inactive)
15 | CC(=O)C1(C)N(O)C(C)(C)C(c2cccs2)=[N+]1[O-] (centres undefined) | 98% (inactive)
16 | CCOC(=O)c1sc(NC(=O)c2cc(S(=O)(=O)N3CCOCC3)ccc2C)nc1C | 100% (inactive)
17 | CC/C(Cc1ccccc1)=N/NC(=O)CCn1nnc2ccccc21 | 101% (inactive)
18 | CC(C)(C)n1nc2c(c1NC(=O)c1cc3ccccc3o1)CSC2 | 96% (inactive)
19 | CCNC(=O)CC1C(=O)N(c2ccc(OC)cc2)C(=S)N1CCc1ccncc1 (centres undefined) | 98% (inactive)
20 | CNC(=O)C(=O)N/N=C/c1ccccn1 | 95% (inactive)
21 | CNC(=O)NC(=O)CSc1nnc(-c2ccc(F)cc2)n1CC1CCCO1 (centres undefined) | 97% (inactive)
22 | C=CCOC(=O)C1=C(C)N=C2SCCC(=O)N2C1/C=C/c1ccccc1OC (centres undefined) | 99% (inactive)

Row | SMILES | GTP binding activity
23 | O=C(CCCc1ccccc1)NCc1ccccc1 | 94% (inactive)
24 | CCOc1cc(NC(=S)NCc2ccco2)c(OCC)cc1NC(=O)c1ccco1 | 98% (inactive)
25 | CCOc1ccc(OCc2cccc(C(=O)N(CC)CC)c2)cc1 | 98% (inactive)
26 | CC1(C)CC(=O)C(CC(=O)N2CCC(Cc3ccccc3)CC2)C(=O)C1 | 96% (inactive)
27 | CN(C(=O)CSc1nncc2ccccc12)C1CCCCC1 | 96% (inactive)
28 | Cc1cc(/C=N/NC(N)=O)c(C)n1C1CCCCC1 | 100% (inactive)
29 | COc1ccc(NC(=O)c2c(SC)nsc2SC)cc1 | 101% (inactive)
30 | Cc1ccc(SCCC(=O)NCc2ccccn2)cc1 | 99% (inactive)
31 | CCOCCCNCc1ccc(OCc2ccc(F)cc2)c(OC)c1 | 97% (inactive)
32 | COC(=O)c1ccc(/C=N/OCC(=O)Nc2cc(F)ccc2F)cc1 | 95% (inactive)
33 | O=S(=O)(Nc1ncccn1)c1ccc(NS(=O)(=O)c2cccc(Cl)c2Cl)cc1 | 96% (inactive)
34 | O=C(Nc1ccccc1F)c1ccccc1-c1ccccc1 | 76% (active)
35 | O=C1CCC/C(=N\NC(=O)NC2CCCCC2)C1 | 97% (inactive)
36 | CCCCn1nc(C(=O)Nc2ccc(S(=O)(=O)Nc3ncccn3)cc2)c2ccccc2c1=O | 98% (inactive)
37 | CSc1ncccc1C(=O)N1CCCC(CCC(=O)NCc2ccccc2F)C1 (centres undefined) | 100% (inactive)
38 | O=C(Nc1cccc(Cl)c1)c1cc([N+](=O)[O-])ccc1N1CCN(CCO)CC1 | 97% (inactive)
39 | COc1ccc(/C=C(\C#N)C(=O)ONC2=NCCCCC2)cc1 | 97% (inactive)
40 | Cc1c(Cc2ccccc2)c(=O)oc2cc(OCC(N)=O)ccc12 | 93% (inactive)
41 | CCOC(=O)C1(CCOC)CCN(Cc2ccc(C(=O)OC)cc2)CC1 | 98% (inactive)
42 | CCC(C)NC(=O)/C=C/c1ccc(S(=O)(=O)NCc2ccco2)cc1 (centres undefined) | 99% (inactive)
43 | CN(CC(=O)NC1CCCC1)S(=O)(=O)c1cnc[nH]1 | 104% (inactive)
44 | O=C1N/C(=N\N=C\c2ccco2)SC1Cc1ccc(F)cc1 (centres undefined) | 97% (inactive)

Row | SMILES | GTP binding activity
45 | S=C(Cc1ccc(Cl)cc1)N1CCOCC1 | 94% (inactive)
46 | O=C(CCN1CCCCC1)N=Nc1c(O)[nH]c2ccccc12 | 98% (inactive)
47 | O=C1CN(C(=O)CN2C(=O)NC3(CCCCC3)C2=O)c2ccccc2N1 | 98% (inactive)
48 | Cc1nn(C)c(C)c1CN(C(=O)CCc1nnc(Cc2c[nH]c3ccccc23)o1)C(C)C | 95% (inactive)
49 | COc1cc(C(=O)N2C(=O)c3cccc(N)c3C2=O)cc(OC)c1OC | 95% (inactive)
50 | CCN(CC)c1ccc2c(Nc3ccccc3)c(C=O)c(=O)oc2c1 | 93% (inactive)
51 | CCNC(=O)CC1C(=O)N(c2ccc(F)cc2)C(=O)N1Cc1cccs1 (centres undefined) | 100% (inactive)
52 | Cc1cccn2c(CN(C)C3CCCc4ccccc43)c(C(=O)N3CCOCC3)nc12 (centres undefined) | 98% (inactive)
53 | CC(C)N(C)C(=O)CCc1nnc(CCc2c[nH]c3ccccc23)o1 | 93% (inactive)
54 | COc1ccc(/C=C/CN2CCN(Cc3ccc(C)cc3)C(CCO)C2)cc1 (centres undefined) | 105% (inactive)
55 | COc1cccc(OC)c1C(=O)NC(=S)NCc1ccco1 | 95% (inactive)
56 | C=CCOCCN(C)C1=NS(=O)(=O)c2ccccc21 | 100% (inactive)
57 | CCOC(=O)c1c(-c2cccc(N)c2)cn2ccccc12 | 99% (inactive)
58 | COc1ccc(NC(=O)COC(=O)c2ccncc2)c(OC)c1 | 97% (inactive)
59 | O=C(N/N=C/c1ccc([N+](=O)[O-])o1)c1cccc(S(=O)(=O)N2CCOCC2)c1 | 96% (inactive)
60 | O=C1CC(c2c(F)cccc2Cl)C(n2cncn2)C(O)=C1C1NCCc2ccccc21 (centres undefined) | 94% (inactive)
61 | CC(=O)Nc1ccc(S(=O)(=O)Oc2ccc(/C=N/N=C3/NC(=O)C(CC(=O)O)S3)cc2)cc1 (centres undefined) | 92% (inactive)
62 | CCc1nnc(NC(=O)CSc2nc(SC)ns2)s1 | 99% (inactive)
63 | NC(=O)COc1ccc(C23CC4CC(CC(C4)C2)C3)cc1 | 95% (inactive)
64 | O=C(O)/C=C/c1cn(-c2ccccc2)nc1-c1cccs1 | 92% (inactive)
